Inconclusive results are not listed. Active and inactive are the calls of the source. The call rests on the fitted dose curve; in most records, active means well fitted inhibition curve with a large enough effect; inconclusive means small, poorly fitted or top-dose-only effect; inactive means flat fitted curve, though single readings scatter.
Columns and labels:
CRL-7250 = normal cell line; test: Cytotoxic Profiling of Annotated Libraries Using Quantitative High-Throughput Screening (AID 1296008); conditions: Five cell lines viability, CellTiter-Glo ATP luminescence, 48-72 h; max response: stronger effect = lower value; on max response: on the % scale 0 is the no-effect control and ±100 the full control effect
Outline: (§1)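 Compounds were pin-transferred onto cells and incubated 48 or 72 hr at 37 degree Celsius, 95% humidity. CellTiter-Glo was added, plates sat 10 min at room temperature, then ATP-coupled luminescence was imaged as the viability read-out.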

HaCat [1] = test: as above; conditions: Five cell lines viability, CellTiter-Glo ATP luminescence, 48-72 h; max response: stronger effect = lower value
Outline: as §1

KB-3-1 = test: as above; conditions: Five cell lines viability, CellTiter-Glo ATP luminescence, 48-72 h; max response: stronger effect = lower value
Outline: as §1

NIH3T3 = test: as above; conditions: Five cell lines viability, CellTiter-Glo ATP luminescence, 48-72 h; max response: stronger effect = lower value
Outline: as §1

HACAT [2] = test: qHTS assay to identify novel small-molecules to repurpose for Merkel cell carcinoma treatment (AID 1296009); conditions: MCC and control cell lines, CellTiter-Glo viability, 72 h; at 44.8 µM (top of the series) unless noted
Outline: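 Viability readout: ATP luminescence (CellTiter-Glo) after 72 hr drug exposure at 37 degree celsius. Dose-response format was 8 points for NPC and 11 points for MIPE; data normalized to in-plate controls.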

Measured: max response
Further: nearly all actives have a fitted effect of over 60% in size.

CCOC(=O)N1c2ccc(C(F)(F)F)cc2C(N(Cc2cc(C(F)(F)F)cc(C(F)(F)F)c2)C(=O)OC)CC1CC (configuration not stated)
inactive: CRL-7250 -2.53% | HaCat [1] -2.39% | KB-3-1 -0.758% | NIH3T3 3.11%

O=C(NCCCN1CCC2(CC1)OCc1ccccc12)[C@H]1CCCN1Cc1ccccc1
inactive: CRL-7250 | HaCat [1] | KB-3-1 -7.1% | NIH3T3 4.93% | HACAT [2]

C=C1C(OC2OC(CO)C(O)C(O)C2O)CC2C(C)(C)C(O)CCC2(C)C1CC/C(C)=C\COC(=O)CC(=O)O (configuration not stated)
inactive: CRL-7250 -0.672% | HaCat [1] | KB-3-1 | NIH3T3 3.9% | HACAT [2] inactive [at 17.4 µM]

CC(=O)OC1CC(C)C2(CCC3(CC(=O)OC3O)O2)C2(C)CCCC(C)(C)C12 (configuration not stated)
inactive: CRL-7250 | HaCat [1] | KB-3-1 0.411% | NIH3T3 0.0681% | HACAT [2] inactive [at 17.4 µM]

CNCCN1CCC(c2cc(CN(C)C(=O)c3cccc(Oc4ccccc4)c3)ccn2)CC1
inactive: CRL-7250 1.09% | HaCat [1] | KB-3-1 8.17% | NIH3T3 1.12% | HACAT [2] inactive [at 17.4 µM]

Cc1ccc(S(=O)(=O)NCc2ccc(C(=O)NCCN(Cc3ccccc3)C(C)C)cc2)cc1
inactive: CRL-7250 -10.1% | HaCat [1] -19.3% | KB-3-1 -24.2% | NIH3T3 -5.87%

COc1cccc(N2CCN(C3=Nc4c(F)cccc4[C@H](CC(=O)O)N3c3cc(C(F)(F)F)ccc3OC)CC2)c1
inactive: CRL-7250 3.02% | HaCat [1] | KB-3-1 -13.7% | NIH3T3 3.41% | HACAT [2]

Fc1ccc2c(CCNCc3cccc(OCC(F)(F)C(F)F)c3)c[nH]c2c1
inactive: CRL-7250 4.88% | HaCat [1] | KB-3-1 7.73% | NIH3T3 | HACAT [2]

Cc1c(C2=CCN(C(=O)N(C)C(C)C)CC2)nnn1-c1cccnc1F
inactive: CRL-7250 -2.94% | HaCat [1] 3% | KB-3-1 7.23% | NIH3T3 -3.1%

O=C(/C=C/c1ccccc1O)O[C@@H]1O[C@H](CO)[C@@H](O)[C@H](O)[C@H]1O
inactive: CRL-7250 2.59% | HaCat [1] -3.03% | KB-3-1 | NIH3T3

CCC(CC)(NC(=O)C(C)C)C(=O)N[C@@H](CCCN=C(N)N)C(=O)NC1(C(=O)NC(c2ccc(F)cc2)c2ccc(F)cc2)CCCC1
inactive: CRL-7250 2.72% | HaCat [1] -3.8% | KB-3-1 7.28% | NIH3T3 -2.32%

COc1ccc(CN2CCN(CCCSc3cc(C(C)(C)C)c(O)c(C(C)(C)C)c3)CC2)c(OC)c1OC
inactive: CRL-7250 | HaCat [1] -2% | KB-3-1 | NIH3T3 4.43%

CC(=O)O[C@H]1[C@@]2(O)C[C@H](C)[C@H](OC(=O)c3ccccc3)[C@@H]2[C@@H](OC(=O)CO)[C@]2(OC(C)=O)C[C@H]3C(=O)C(C)(C)C[C@@H]3[C@@]1(C)[C@H]2OC(C)=O
inactive: CRL-7250 -5.8% | HaCat [1] | KB-3-1 -0.153% | NIH3T3 1.84% | HACAT [2] inactive [at 17.4 µM]

Nc1nc2c(cnn2CCCc2ccc(O)cc2)c2nc(-c3ccco3)nn12
inactive: CRL-7250 | HaCat [1] -2.77% | KB-3-1 8.63% | NIH3T3 3.84%

Cc1cccc(N2CCN(C(=O)c3cc(S(=O)(=O)N(C)C)ccc3N3CCCC3)CC2)c1C
inactive: CRL-7250 -10.2% | HaCat [1] | KB-3-1 | NIH3T3 -5.43% | HACAT [2]

C/C=C(\C)C(=O)OC1C=C(C)CC(OC(=O)c2ccc(O)cc2)C2C1(C)CCC2(O)C(C)C (configuration not stated)
inactive: CRL-7250 1.09% | HaCat [1] | KB-3-1 5.76% | NIH3T3 | HACAT [2] inactive [at 17.4 µM]

O=C(Nc1ccccc1C(=O)Nc1ccc(CCO)cc1)c1ccc([N+](=O)[O-])cc1
inactive: CRL-7250 -0.113% | HaCat [1] | KB-3-1 | NIH3T3 | HACAT [2]

CN(C)CCOc1cc(NS(=O)(=O)c2c(Cl)cc(C(F)(F)F)cc2Cl)ccc1Cl
inactive: CRL-7250 2.92% | HaCat [1] | KB-3-1 -11% | NIH3T3 | HACAT [2]

CCNC1(C(N)=O)CN(c2nc(C)nc3c(-c4ccc(Cl)cc4)c(-c4ccccc4Cl)nn23)C1
inactive: CRL-7250 -17.8% | HaCat [1] | KB-3-1 -14.3% | NIH3T3 -3.55% | HACAT [2]

COc1cc(O)cc(/C=C/c2cccc(O)c2)c1
inactive: CRL-7250 0.366% | HaCat [1] | KB-3-1 | NIH3T3 -7.28% | HACAT [2]

CC(=O)O[C@@H]1CC2C(/C=C(\C)C(=O)[C@@]3(O)C[C@@H](C)[C@H](OC(=O)c4ccccc4)C3/C=C/1C)C2(C)C (some centres not stated)
inactive: CRL-7250 | HaCat [1] -1.64% | KB-3-1 | NIH3T3 1.35%
